The campaign covered roughly 5,500 compounds. About 2,000 (36%) were called active. Another 18% or so got no clear call; they are omitted. Cut-off read from the data, not from the text of the source: active = normalized growth mostly below about 0.91 (no sharp cut-off); inconclusive = no clear call, values can overlap the other calls; inactive = mostly above about 0.92. The list shows a part of the results.
Test: chemical genetic growth profiling, strain panel (AID 1159580);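 note: tested at 20 µM; growth read once vehicle control cultures reached saturation at 30 °C; 1 = growth at the plate median or of vehicle wells; lower values mean less growth of the strain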
Details: S. cerevisiae deletion strains, growth OD
[1] = locus YHR030C, strain SLT2, active compounds read low
[2] = locus YHR079C, strain IRE1, active compounds read low
[3] = locus YJL095W, strain BCK1, active compounds read low
[4] = locus YJR066W, strain TOR1, active compounds read low
[5] = locus YLR113W, strain HOG1, active compounds read low
[6] = locus YNL183C, strain NPR1, active compounds read low
[7] = locus YOR231W, strain MKK1, active compounds read low
[8] = locus YPL256C, strain CLN2, active compounds read low

Measured: normalized growth

CO/N=C(/C(=O)NC1C(=O)N2C(C(=O)OCOC(=O)C(C)(C)C)=C(/C=C\c3scnc3C)CSC12)c1csc(N)n1 (centres undefined)
inactive: locus YAL021C, strain ccr4, active compounds read low 0.974 | locus YAL026C, strain drs2, active compounds read low 1.01 | locus YAL030W, strain snc1, active compounds read low 0.992 | locus YBL061C, strain skt5, active compounds read low 1 | locus YBR009C, strain hhf1, active compounds read low 0.98 | locus YBR023C, strain chs3, active compounds read low 1 | locus YBR171W, strain sec66, active compounds read low 1 | locus YBR231C, strain swc5, active compounds read low 0.965 | locus YBR279W, strain paf1, active compounds read low 1 | locus YCL011C, strain gbp2, active compounds read low 1 | locus YCL016C, strain dcc1, active compounds read low 1 | locus YCL069W, strain vba3, active compounds read low 0.999 | locus YCR088W, strain abp1, active compounds read low 0.999 | locus YDL005C, strain med2, active compounds read low 0.999 | locus YDL040C, strain nat1, active compounds read low 1 | locus YDR001C, strain nth1, active compounds read low 1.01 | locus YDR069C, strain doa4, active compounds read low 1.01 | locus YDR137W, strain rgp1, active compounds read low 1.03 | locus YDR159W, strain sac3, active compounds read low 0.902 | locus YDR195W, strain ref2 0.96 | locus YDR297W, strain sur2, active compounds read low 1.01 | locus YDR334W, strain swr1, active compounds read low 0.989 | locus YDR335W, strain msn5, active compounds read low 1.01 | locus YDR392W, strain spt3, active compounds read low 0.906 | locus YEL003W, strain gim4, active compounds read low 0.995 | locus YEL037C, strain rad23, active compounds read low 0.988 | locus YEL061C, strain CIN8 (second series), active compounds read low 0.985 | locus YER015W, strain faa2, active compounds read low 0.988 | locus YER016W, strain bim1, active compounds read low 1.03 | locus YER111C, strain swi4, active compounds read low 0.986 | locus YER155C, strain BEM2 (second series), active compounds read low 0.875 | locus YFR010W, strain ubp6, active compounds read low 0.998 | locus YGL167C, strain pmr1, active compounds read low 1 | locus YGL173C, strain kem1, active compounds read low 1 | locus YGL227W, strain vid30, active compounds read low 1.03 | locus YGL240W, strain doc1, active compounds read low 0.976 | locus YGL253W, strain hxk2, active compounds read low 1.01 | locus YHR013C, strain ard1, active compounds read low 1 | locus YHR027C, strain rpn1, active compounds read low 1 | [1] 1.05 | [2] 1.04 | locus YHR142W, strain chs7, active compounds read low 1.02 | locus YJL092W, strain hpr5, active compounds read low 0.995 | locus YJL095W, strain BCK1 (second series), active compounds read low 0.994 | [3] 1.01 | locus YJL115W, strain asf1, active compounds read low 1 | locus YJL129C, strain trk1, active compounds read low 1.01 | locus YJL154C, strain vps35, active compounds read low 0.996 | locus YJL164C, strain tpk1, active compounds read low 0.989 | locus YJL166W, strain qcr8, active compounds read low 1 | locus YJL187C, strain SWE1, active compounds read low 1 | [4] 1.01 | locus YKL160W, strain elf1, active compounds read low 1 | locus YKR026C, strain gcn3, active compounds read low 0.994 | locus YKR091W, strain srl3, active compounds read low 0.993 | locus YLL001W, strain dnm1, active compounds read low 0.953 | locus YLL026W, active compounds read low 0.996 | locus YLL041C, strain sdh2, active compounds read low 0.997 | locus YLR027C, strain aat2, active compounds read low 1 | [5] 0.962 | locus YLR221C, strain rsa3, active compounds read low 0.994 | locus YLR258W, strain gsy2, active compounds read low 1.01 | locus YLR262C, strain YPT6 (second series), active compounds read low 0.992 | locus YLR320W, strain mms22, active compounds read low 0.955 | locus YLR342W, strain FKS1, active compounds read low 1.01 | locus YLR357W, strain rsc2, active compounds read low 0.942 | locus YLR370C, strain arc18, active compounds read low 0.991 | locus YLR384C, strain iki3, active compounds read low 1.02 | locus YML120C, strain ndi1, active compounds read low 0.995 | locus YMR058W, strain fet3, active compounds read low 0.991 | locus YMR125W, strain sto1, active compounds read low 0.981 | locus YMR129W, active compounds read low 0.992 | locus YMR205C, strain PFK2, active compounds read low 0.99 | locus YMR231W, strain pep5, active compounds read low 0.994 | locus YNL071W, strain lat1, active compounds read low 0.999 | [6] 0.981 | locus YNL209W, strain ssb2, active compounds read low 1.01 | locus YNL248C, strain rpa49, active compounds read low 1.01 | locus YNL322C, strain KRE1 (second series), active compounds read low 0.984 | locus YNR049C, strain mso1, active compounds read low 0.991 | locus YOR001W, strain rrp6, active compounds read low 0.973 | locus YOR070C, strain gyp1, active compounds read low 1 | locus YOR080W, strain dia2, active compounds read low 0.996 | locus YOR083W, strain WHI5, active compounds read low 0.95 | locus YOR106W, strain vam3, active compounds read low 1.01 | [7] 1.01 | locus YOR265W, strain rbl2, active compounds read low 0.998 | locus YOR270C, strain vph1, active compounds read low 1.04 | locus YOR290C, strain snf2, active compounds read low 1.01 | locus YPL051W, strain arl3, active compounds read low 1.01 | locus YPL078C, strain atp4, active compounds read low 0.998 | locus YPL106C, strain sse1, active compounds read low 1.01 | locus YPL240C, strain hsp82, active compounds read low 1 | [8] 1.03

Cc1cc2nc3c(Cl)c(O)c4ccccc4c3nc2cc1C
inactive: locus YAR019C, strain CDC15, active compounds read low 0.966 | locus YBL105C, strain PKC1, active compounds read low 0.961 | locus YBR135W, strain CKS1, active compounds read low 0.949 | locus YBR136W, strain MEC1, active compounds read low 0.965 | locus YBR160W, strain CDC28, active compounds read low 0.96 | locus YDL017W, strain CDC7, active compounds read low 0.965 | locus YDL028C, strain MPS1, active compounds read low 0.959 | locus YDL101C, strain DUN1, active compounds read low 0.981 | locus YDL108W, strain KIN28, active compounds read low 0.954 | locus YDL132W, strain cdc53, active compounds read low 0.966 | locus YDL214C, strain PRR2, active compounds read low 0.818 | locus YDR052C, strain DBF4, active compounds read low 0.953 | locus YDR054C, strain cdc34, active compounds read low 0.965 | locus YDR226W, strain ADK1, active compounds read low 0.949 | locus YER123W, strain YCK3, active compounds read low 0.766 | locus YER133W, strain GLC7, active compounds read low 0.87 | locus YFL009W, strain cdc4, active compounds read low 0.969 | locus YFL029C, strain CAK1, active compounds read low 0.946 | locus YFR003C, strain YPI1, active compounds read low 0.962 | locus YFR019W, strain FAB1, active compounds read low 0.887 | locus YFR028C, strain CDC14, active compounds read low 0.958 | locus YGR040W, strain KSS1, active compounds read low 0.724 | locus YGR052W, strain FMP48, active compounds read low 0.722 | locus YGR092W, strain DBF2, active compounds read low 0.487 | [2] 0.805 | locus YHR082C, strain KSP1, active compounds read low 0.737 | locus YHR205W, strain SCH9, active compounds read low 0.666 | locus YIL147C, strain SLN1, active compounds read low 0.958 | [3] 0.749 | locus YJL128C, strain PBS2, active compounds read low 0.944 | locus YJL157C, strain FAR1, active compounds read low 0.778 | locus YJR016C, strain ILV3, active compounds read low 0.955 | locus YJR066W, strain TOR1 (second series), active compounds read low 0.64 | [4] 0.559 | locus YKL067W, strain YNK1, active compounds read low 0.786 | locus YKL101W, strain HSL1, active compounds read low 0.829 | locus YKL193C, strain SDS22, active compounds read low 0.972 | locus YKL203C, strain TOR2, active compounds read low 0.766 | [5] 0.877 | locus YLR403W, strain SFP1, active compounds read low 0.663 | locus YML070W, strain DAK1, active compounds read low 0.852 | locus YMR001C, strain CDC5, active compounds read low 0.959 | locus YMR277W, strain FCP1, active compounds read low 0.961 | locus YNL006W, strain LST8, active compounds read low 0.974 | locus YNL161W, strain CBK1, active compounds read low 0.971 | [6] 0.739 | locus YNL207W, strain RIO2, active compounds read low 0.961 | locus YNL222W, strain SSU72, active compounds read low 0.955 | locus YOL078W, strain AVO1, active compounds read low 0.962 | locus YOL136C, strain PFK27, active compounds read low 0.838 | locus YOR119C, strain RIO1, active compounds read low 0.831 | [7] 0.829 | locus YOR329C, strain SCD5, active compounds read low 0.97 | locus YPL153C, strain RAD53, active compounds read low 0.68 | locus YPL209C, strain IPL1, active compounds read low 0.976 | [8] 0.869 | locus YPR025C, strain CCL1, active compounds read low 0.957 | locus YPR106W, strain ISR1, active compounds read low 1.01 | locus YPR111W, strain DBF20, active compounds read low 0.976 | strain NNK1, active compounds read low 0.966 | strain TSCII, active compounds read low 0.963
active: locus YDR477W, strain SNF1, active compounds read low 0.634 | [1] 0.55 | locus YKL048C, strain ELM1, active compounds read low 0.737 | locus YLR133W, strain CKI1, active compounds read low 0.679 | locus YMR205C, strain PFK2 (second series), active compounds read low 0.726 | locus YNL020C, strain ARK1, active compounds read low 0.617 | locus YOR061W, strain CKA2, active compounds read low 0.43 | locus YPL031C, strain PHO85, active compounds read low 0.643 | locus YPL204W, strain HRR25, active compounds read low 0.646

From PubChem BioAssay AID1159580 (chemical genetic matrix, 2015)
